D1 PAM = human D1 dopamine receptor positive modulation | P21728 | HEK293 TREx D1 cells, calcium flux, dopamine EC20 potentiation | potentiation, % at 10 µM | 360,000 compounds, 0.036% hits; in the data active means potentiation above about 30%
D1 agonist = human D1 receptor agonism; P21728; HEK293 T-REx D1 cells, calcium flux, agonist mode; activation, % at 2 µM; 360,000 compounds, 1% hits; AID 504660
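Agonism was scored from calcium flux recorded over 180 s (1 read/s) after pintool compound addition, following a 10-cycle baseline. Cells were inducible force-coupled HEK293 TREx D1, plated overnight at 30 C and loaded with no-wash calcium dye.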
TRHR ag = agonists of human TRH receptor; P34981; 360,000 compounds, 0.18% hits; TRHR cells, calcium flux fluo-8, FDSS agonist mode; AID 493084; activation, % at 2 µM
Target sequence (P34981 whole entry, looked up): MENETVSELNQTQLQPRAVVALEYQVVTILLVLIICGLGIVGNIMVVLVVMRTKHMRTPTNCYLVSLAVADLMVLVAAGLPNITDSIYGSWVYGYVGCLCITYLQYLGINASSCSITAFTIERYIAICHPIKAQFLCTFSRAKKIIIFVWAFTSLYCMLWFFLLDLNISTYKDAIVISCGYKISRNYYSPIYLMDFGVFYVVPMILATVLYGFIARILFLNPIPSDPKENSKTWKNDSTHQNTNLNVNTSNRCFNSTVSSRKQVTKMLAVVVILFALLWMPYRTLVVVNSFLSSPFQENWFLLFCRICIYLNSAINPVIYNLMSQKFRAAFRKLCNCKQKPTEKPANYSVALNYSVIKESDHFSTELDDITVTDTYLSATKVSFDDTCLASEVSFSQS
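Agonist-mode FDSS calcium read (Ex 480/Em 530, 1 s cycles) in 1536-well TRHR cells with fluo-8 dye, after 10-cycle baseline and 23 nL compound addition; TRH at EC20 (10 nM final) added afterwards for the enhancer phase.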
TRHR enhancer = allosteric enhancers of human TRH receptor. TRHR cells, fluo-8 calcium fluorescence, EC20 TRH enhancement. enhancement, % at 2 µM. 360,000 compounds, 0.66% hits. AID 493056; in the data active means enhancement above about 30%
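Enhancer read-out: after compound pinning and an initial kinetic agonist-mode read, an EC20 of TRH (10 nM final) was injected and fluo-8 calcium signal (Ex 480/Em 530) followed at 1 s/cycle for 100 cycles in TRHR-expressing cells.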
D1 antag = human D1 dopamine receptor antagonism; P21728; 360,000 compounds, 3.2% hits; AID 504652; activity change, negative = inhibition, % at 10 µM; HEK293 TREx D1 cells, calcium flux, dopamine EC80; active compounds read low; in the data active means activity change below about -30%
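Cells carrying a force-coupled, tetracycline-inducible human D1 receptor report calcium flux. Each well gets a 10 s baseline, compound with 180 s monitoring, then an EC80 dopamine stimulus with a second 180 s kinetic read.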
Of the large screens only hits and unclear results are named; the others gave an inactive call. Sampled rows, rich in hits. Any-hit rate of the full collection: about 4.7%. Unless noted, no stated cut-off is given here; in the data, active means activation above about 30%; inactive means the rest.

Cc1cc(NC(=O)c2cccs2)no1	none
CCc1ccc(NC(=S)NC2CC3CCCC(C2)N3Cc2ccccc2)cc1 (stereo not given)	none
CCCCn1c(=O)[nH]c2nc3cc(N)ccc3nc2c1=O	D1 agonist 207, TRHR ag 108
COc1ccc(S(=O)(=O)N2CCN(CC(=O)Nc3cccc(OC)c3)CC2)cc1	none
COc1ccccc1NS(=O)(=O)c1ccc2c(c1)NC(=O)C(C)S2 (stereo not given)	D1 agonist 32
C=CCn1c(SCC(=O)N2CCCCCC2)nc2ccccc2c1=O	D1 antag -32
O=S(=O)(c1ccc2ccccc2c1)N1CCN(S(=O)(=O)c2c(F)cccc2F)CC1	none
O=C1CCCc2ccccc2N1Cc1cccc(F)c1	TRHR enhancer 34
Cn1c(=O)[nH]c(=O)c2c1nc(SCCN1CCCCC1)n2Cc1ccccc1	none
O=C(O)c1cccc(NC(=O)c2cccc(S(=O)(=O)Nc3cccc([N+](=O)[O-])c3)c2)c1	none
Cc1nn(-c2ccccc2)c(C)c1/C=N/NC(=O)c1cc(-c2cccs2)[nH]n1	D1 antag -87
Cc1ccc(Nc2cc(C)nc3c(C)cccc23)cc1	D1 antag -33
CC(=O)c1nc2ccccc2n1S(=O)(=O)c1ccc(C)cc1	none
CCOC(=O)c1c(C)oc2nc(C)nc(NCCCN3CCN(c4ccccc4)CC3)c12	none
O=C(Nc1ccc(F)cc1)c1cncs1	none
CCOc1ccc(NC(=O)c2ccccc2OC)cc1	D1 PAM 41
CCOC(=O)c1c(C)[nH]c(C)c1S(=O)(=O)NCC(=O)Nc1cccc(C(F)(F)F)c1	D1 antag -39.6
Cc1cc(SCC(=O)Nc2ccc(O)cc2)n2nc(C)c(-c3ccccc3)c2n1	D1 antag -50
Cc1ccc(Cn2nc(C)c(NC(=O)c3cc(C)no3)c2C)cc1	D1 antag -78 (no result: D1 PAM)
Cc1[nH]nc(Nc2ccc(Br)cc2)c1[N+](=O)[O-]	D1 antag -36
CC1=C(C(=O)Nc2ccc(C)cc2C)C(c2ccc(C(C)C)cc2)n2nc(C(F)(F)F)nc2N1 (stereo not given)	none
CCOc1ccc(N2CC(c3nc4ccccc4n3CCCOc3ccccc3)CC2=O)cc1 (stereo not given)	none
Cc1noc(C)c1S(=O)(=O)N1CCN(c2ccc(Cl)cc2)CC1	none
COCCNC(=O)C1CCN(C(=O)c2cc3sccc3n2Cc2ccc(F)cc2)CC1	D1 antag -49
CCC(C)NC(=O)Cn1c(=O)n(Cc2ccc(C(=O)NCc3ccc(C)cc3)cc2)c(=O)c2ccccc21 (stereo not given)	none
COCC(C)NC(=O)CCc1nnc(C2(c3ccc(Cl)cc3)CCC2)o1 (stereo not given)	D1 antag -51
CCOCCNC(=O)c1ccccc1C(=O)NCCOCC	none
S=C(Nc1ccc(Cl)c(Cl)c1)NC1CCCCC1	D1 antag -41
Cc1ccc(S(=O)(=O)n2c3ccc(F)cc3c3nc(C)sc32)cc1	D1 antag -31.5
CSc1ccc(/C=N/Nc2nc(C)cc(=O)[nH]2)cc1	D1 antag -30
CCC(SC1=NCCS1)C(=O)Nc1ccc(S(N)(=O)=O)cc1 (stereo not given)	D1 antag -46
Cc1ccc(C(=O)/C=C\C(=O)c2ccc(C)cc2)cc1	D1 antag -38
COc1cc(OC)c(NC(=O)N2CCc3cc(OC)c(OC)cc3C2CC(=O)O)cc1Cl (stereo not given)	none
CCN(C(=O)COC(=O)Cc1coc2cc(C)ccc12)c1c(N)n(Cc2ccccc2)c(=O)[nH]c1=O	none (no result: D1 PAM)
CCOc1ccccc1NC(=O)C1CCN(S(=O)(=O)c2cccc3nonc23)CC1	none
O=c1ccc2cc(S(=O)(=O)N3CCCC3)ccc2[nH]1	none
NS(=O)(=O)c1ccc(NS(=O)(=O)c2ccc3c(c2)OCCO3)cc1	none
CCC(C)NC(=O)CNC(=O)c1nn(-c2ccc(OC)cc2)c(=O)c2ccccc12 (stereo not given)	none
Cc1ccccc1-c1nc(CS(=O)(=O)CC(=O)N2CCCCC2)c(C)o1	TRHR enhancer 33
O=S(=O)(c1ccc2[nH]ccc2c1)N1CCCCCC1	D1 antag -30
Nc1nonc1C(=O)NCCNCc1ccccc1	D1 antag -46.6
CCOCCN(C(=O)c1ccccc1Cl)c1cccc(C)c1C	D1 antag -38
C/C=C/C(=O)OCC(=O)Nc1ccc(SC(F)F)cc1	D1 antag -33
CCOc1ccc(-c2c(C(=O)N/N=C/c3ccco3)nnn2-c2nonc2N)cc1	none
COc1ccccc1NS(=O)(=O)c1cc(NC(=O)c2cccs2)ccc1N1CCOCC1	D1 antag -30.1
CCN1CCN(C(=O)CS(=O)(=O)Cc2nc(-c3ccc(C)cc3)oc2C)CC1	D1 antag -31
Cc1ccc(C(OCC(O)CNCc2ccc(F)cc2)c2ccccc2)cc1 (stereo not given)	D1 PAM 31, D1 agonist 67
COc1ccccc1C(=O)NC(=S)Nc1ccc(Cc2ccncc2)cc1	D1 PAM 39
Cc1ccc(NC(=O)COc2ccccc2)cc1S(=O)(=O)N1CCCCCC1	none
CS(=O)(=O)C1=NSC2=NC(=O)/C(=C\c3cccn3-c3ccc(Cl)cc3)C(=N)N21	D1 antag -36
Cc1ccc(NC(=O)COC(=O)C2CC3C=CC2C3)cc1S(=O)(=O)N1CCCCC1 (stereo not given)	none
CS(=O)(=O)c1ccc(Cl)c(NC(=O)COC(=O)CNC(=O)c2ccccc2)c1	none
O=C(O)C1CC(c2ccccc2)=NO1 (stereo not given)	TRHR enhancer 33
COc1ccc(OC)c(C(c2nnnn2CCc2ccccc2)N2CCN(c3ccccc3)CC2)c1 (stereo not given)	none
COc1ccc(-c2c(-c3cc(OC)cc(OC)c3)n(C)c3ccc(Br)cc23)cc1	none
Cc1cc(C)c(S(=O)(=O)N2CCCCC2)cc1N(C)S(=O)(=O)c1ccc(Cl)cc1	D1 antag -30.6
O=C(NNC(=O)C1CC1c1ccccc1)c1ccccc1F (stereo not given)	none
Cc1ccccc1OCC(=O)Nc1nnc(SCc2cc(=O)n3cc(Cl)ccc3n2)s1	none
CC1(c2ccccc2)NC(=O)N(CC(=O)N2CCN(S(=O)(=O)c3cccc([N+](=O)[O-])c3)CC2)C1=O (stereo not given)	none
COc1ccc(S(=O)(=O)N(CCc2ccccc2)CC(=O)N2CCOCC2)cc1	D1 antag -74
CCOC(=O)c1cnc2c(C)cc(Cl)cc2c1NCCCN1CCOCC1	D1 antag -35
Cc1ccc(C)c(N2CCN(C(=O)CN3C(=O)c4ccccc4C3=O)CC2)c1	D1 antag -34.6
CN1CCCC1CCNS(=O)(=O)c1ccc(Br)cc1 (stereo not given)	D1 antag -33
O=C(COC(=O)CCC(=O)c1ccc(F)cc1)Nc1ccccc1	none
CCOc1cc(/C=N/Nc2nnc(C)n2N)ccc1OC(C)=O	D1 antag -33
N#Cc1c(C(F)(F)F)cc(-c2cccs2)nc1SCC(=O)Nc1cccc(C(F)(F)F)c1	D1 agonist 68
Cc1ccc(OCC(=O)Nc2nonc2-c2ccc(Br)cc2)cc1C	none
CCCS(=O)(=O)c1nc(S(=O)(=O)c2ccc(C)cc2)c(NCCCN2CCOCC2)s1	D1 antag -32
CC1CCc2c(sc(NC(=O)CN3CCN(C(=O)c4ccco4)CC3)c2C#N)C1 (stereo not given)	D1 antag -31
COc1cccc(/C=C(\CC(=O)O)c2nc3ccccc3s2)c1	TRHR enhancer 34

Source: PubChem
